# Screening data as filed in PubChem BioAssay.
# Hits are enriched below; roughly 7.4% of the tested compounds scored in any of these assays.
# SMN2 splice up: SMN2 splice variant enhancement; HEK293 SMN2-luciferase splicing reporter, luminescence, 30-36 h; Potency, µM (doses to about 46.1 µM), without a hit: at the top dose activity change, positive = activation, most hits filed as activators; 210,000 compounds, 2.8% hits; AID 1458; further: % of control where 0% means no effect; nearly all actives have a fitted effect of over 55% in size
#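 HEK293 cells carry an SMN2 minigene-luciferase reporter in which exon 7 inclusion puts luciferase in frame. Cells were seeded at 2000 cells/well, attached for 10-12 hours, then exposed to compounds for 30-36 hours at 37C before ONE-Glo luminescence.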
# p53 reactivation: restores transcriptional activity of mutant p53 | H1299 p53-A138V BP100-luciferase reporter, luminescence, 24 h | Potency, µM (doses to about 92.2 µM), for the others: at the highest dose activity change, positive = activation, most hits filed as activators | 320,000 compounds, 0.063% hits; further: % of control where 0% means no effect; nearly all actives have a fitted effect of over 45% in size
#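 H1299 (p53-null), stable ts p53-A138V + BP100-Luc; 1000 cells/well, Opti-MEM/10% FBS; cpd 4 pt, 1:5; 24 h, 37 deg C, 5% CO2; detection reagent 10 min RT; luminescence.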
# ELG1 genotox: induces genotoxicity in HEK293T cells with luciferase-tagged ELG1. HEK293T ELG1-luciferase reporter, luminescence, 16 h. Potency, µM (titrated, usually from 46 µM), inactives show top-dose activity change, positive = activation, hits mostly activators. 330,000 compounds, 1.3% hits; further: % of control where 0% means no effect; nearly all actives have a fitted effect of over 60% in size
#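 Reporter readout depends on ELG1 protein level, which increases with genetic stress. After 16 hr compound exposure at 37 °C, luciferase activity was quantified using ONE-Glo.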
# Rab9 prom act: Rab9 promoter activation; Potency, µM (titrated, usually from 9.22 µM), for inactives: top-dose activation, negative = inhibition, actives largely listed as activators; 320,000 compounds, 2.8% hits; Huh7 Rab9 promoter-luciferase reporter, luminescence, 24 h; further: % of control where 0% means no effect; nearly all actives have a fitted effect of over 60% in size
#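 Promoter activation is measured as luciferase luminescence in Huh7 cells stably transfected with a Rab9 promoter–luciferase construct, following 24 h compound exposure at 37 °C and 10 min reagent incubation at ambient temperature.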
# FLuc counter: counter-screen for miR-21 project: firefly luciferase inhibitors or activators; purified FLuc, Km substrates, luminescence inhibition; 360,000 compounds, 6.9% hits; P08659; AID 588342; Potency, µM (titrated, usually from 57.5 µM), without a hit: at the highest dose activity change, negative = inhibition, actives largely listed as inhibitors;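 further: plate controls were vehicle for no effect and reference inhibitor for full effect; nearly all actives have a fitted effect of over 55% in size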
# Target sequence (P08659 whole entry, looked up): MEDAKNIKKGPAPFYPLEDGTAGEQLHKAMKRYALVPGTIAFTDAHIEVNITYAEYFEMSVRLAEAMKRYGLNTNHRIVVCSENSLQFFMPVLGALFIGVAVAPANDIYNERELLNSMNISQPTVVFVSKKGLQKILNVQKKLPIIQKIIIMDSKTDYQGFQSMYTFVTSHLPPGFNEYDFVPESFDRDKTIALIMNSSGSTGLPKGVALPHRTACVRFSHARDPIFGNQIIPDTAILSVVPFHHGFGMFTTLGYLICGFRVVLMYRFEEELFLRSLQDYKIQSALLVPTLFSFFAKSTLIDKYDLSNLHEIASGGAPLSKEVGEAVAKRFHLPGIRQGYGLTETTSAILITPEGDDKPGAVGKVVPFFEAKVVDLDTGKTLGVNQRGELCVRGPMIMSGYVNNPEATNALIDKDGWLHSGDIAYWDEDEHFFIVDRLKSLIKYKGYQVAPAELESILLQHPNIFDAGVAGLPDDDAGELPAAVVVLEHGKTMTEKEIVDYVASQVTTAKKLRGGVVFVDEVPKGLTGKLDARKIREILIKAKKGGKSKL
#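 Purified P. pyralis luciferase (10nM final) with 10uM D-luciferin and 10uM ATP (Km levels) in 50mM Tris acetate pH 7.5, 10mM Mg acetate, 0.01% Tween-20, 0.05% BSA; qHTS 6-point titration, ~60 µM downward; luminescence read.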
# NPC1 prom act: activates the NPC1 promoter; AID 485313; Potency, µM (highest dose often 9.22 µM), for the others: at the top dose activation, usual class: activators; 320,000 compounds, 2.4% hits; Huh7 NPC1 promoter luciferase reporter, 24 h; further: % of control where 0% means no effect; nearly all actives have a fitted effect of over 60% in size
#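 Luminescence from an NPC1 promoter-driven luciferase reporter in stably transfected Huh7 cells was measured after 24 h compound treatment at 37 °C, followed by 10 min ambient incubation with luciferase detection reagent.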
# The depositor's hits bear a star; ? = inconclusive; · = no result given; [ ] = dose if it differs, or a comment. The call rests on the fitted dose curve; in most records, active means well fitted curve in the direction sought with a large enough effect; inconclusive means small, poorly fitted or top-dose-only effect, or another doubt; inactive means no such curve, though single readings can be large; an effect the other way counts as inactive or inconclusive. Potency means the concentration at half of the fitted maximal effect.
SMILES,SMN2 splice up,p53 reactivation,ELG1 genotox,Rab9 prom act,FLuc counter,NPC1 prom act
CCOc1ccc(NC(=O)COC(=O)CCN2C(=O)C3CC=CCC3C2=O)cc1OCC (centres undefined),·,9%,4%,3%,0%,-3%
Cc1ccc(-n2sc3ccccc3c2=O)cc1S(=O)(=O)N1CCCCC1,-17%,28%,-8%,8%,19µM*,1%
CCOc1ccc(-c2nc(CSc3nnc(N)s3)cs2)cc1,?,23%,5µM*,?,1.9µM*,?
Cc1ccc(NS(=O)(=O)c2ccccc2F)cc1S(=O)(=O)N1CCCCC1,·,-10%,-6%,-1%,·,-2%
Cc1ccc(SCC(=O)Nc2nccs2)cc1,10%,4%,?,?,?,?
CC(=O)Nc1cccc(C(=O)Nc2cccc(S(=O)(=O)NCc3ccco3)c2)c1,·,5%,-1%,-3%,-1%,0%
CN(C(=O)c1ccco1)c1nnc(C23CC4CC(CC(C4)C2)C3)s1,16µM*,?,?,?,9.5µM*,?
CSc1nc(-c2ccc(Cl)cc2)nn1S(=O)(=O)c1ccc(Cl)cc1,11µM*,?,?,3.5µM*,-19%,26%
CCSc1ncc(Cl)c(C(=O)Nc2sc(C(C)=O)c(C)c2C(=O)OC)n1,3%,·,·,·,4%,·
O=C(Nc1ccccc1F)c1ccc(OCc2ccccc2)cc1,22µM*,?,?,?,?,?
O=C(CSc1nc2ncc(Cl)cc2[nH]1)N1CCOCC1,·,5%,3%,·,·,·
Cc1cc(C)cc(NC(=O)CCc2c(C)nn(-c3ccc(N4CCCCC4)nn3)c2C)c1,·,?,10%[9.26 µM],?,4.8µM*,?
Cc1cc(/C=C2/NC(=O)NC2=O)c(C)n1-c1ccc(C#N)cc1,-17%,-4%,2%,1%,0%,-3%
Cc1nc2oc3ccc(F)cc3c(=O)c2cc1C(=O)NC(C)(C)C,?,6%,?,15%,?,1%
O=S(=O)(c1cccc2nsnc12)N1CCc2ccccc21,?,?,?,3.5µM*,21µM*,?
COc1ccc(NC(=O)n2ncc3cc(Cl)ccc32)cc1OC,·,14%,?,3.5µM*,?,?
CC1Cc2cc(S(=O)(=O)NCCc3ccccc3)ccc2N1C(=O)C1CCC1 (centres undefined),·,·,·,·,-16%,·
CC(c1ccccc1)N1C(=O)c2ccc(C(=O)Nc3ccccc3C(=O)O)cc2C1=O (centres undefined),·,?,-12%,3%,24µM*,-5%
CC(=O)c1cccc(NC(=O)c2csc3c2CCCCC3)c1,20%,10%,1%,21%,13µM*,16%
COc1ccc(NC(=S)Nc2ccccn2)cc1,·,16%,?,2.5µM*,13µM*,3.2µM*
O=C(c1ccco1)N1CCN(c2ncccn2)CC1,11%,16%,7%,11%,-1%,-2%
COc1ccc(C=Nc2ccc3[nH]ncc3c2)c(O)c1,-8%,-1%,-8%,-1%,6.7µM*,5%
CCCCCCCCCCC(C)(C)C(=O)Nc1c(OC)cc(OC)cc1OC,-14%,·,·,-6%[46.1 µM],·,1%[46.1 µM]
O=C(CNc1ccccc1C(=O)O)c1ccccc1,·,20%,10%,?,19µM*,3%
CCCCNc1c(-c2ccc(-c3cccc(Cl)c3)cc2)nc2ccccn12,·,21%,-1%,4µM*,11µM*,?
SMILES,SMN2 splice up,p53 reactivation,ELG1 genotox,Rab9 prom act,FLuc counter,NPC1 prom act
COc1ccc(CCNC(=O)COc2ccc3c(C)cc(=O)oc3c2)cc1,·,-3%,-3%,·,·,·
C/C(=N\OC(=O)c1cccc(Cl)c1)c1sc(C)nc1C,·,3%,4%,6%,6.7µM*,-3%
Cc1occc1C(=O)N/N=C/c1ccc(OCc2ccccc2)cc1,·,8%,?,2.8µM*,?,?
CCN(C(=O)c1c(C)noc1C)c1c(N)n(Cc2ccccc2)c(=O)[nH]c1=O,·,-9%,-1%,0%,2%,-1%
CCc1ccc(S(=O)(=O)NCc2nc3cccnc3n2Cc2cccc(OC)c2)cc1,·,·,·,·,-11%,·
CC(C)C(=O)Nc1ccc(NC(=O)c2ccccc2Cl)nc1,·,?,16µM*,3.2µM*,21µM*,?
CCOc1ccc(CNC(=O)c2cnc3sc(N4CCOCC4)nn3c2=O)cc1OC,·,·,·,·,-4%,·
O=S(=O)(c1ccc(N=C2NN=C(c3cc(F)ccc3F)CS2)cc1)N1CCOCC1,·,14%,-8%,-18%,-9%,-11%
Cn1c(SCC(=O)c2ccccc2)nnc1-c1cccnc1,4%,?,-2%,?,-19%,27%
Clc1ccc(-c2nnc(NC3=NCCCCC3)o2)cc1,?,-4%,?,0.32µM*,0.43µM*,0.35µM*
COC(=O)c1c(C)[nH]c(C)c1-c1ccccc1Cl,-13%,5%,0%,1%,11%,-1%
CCOc1ccc(NC(=O)c2sc3nc4c(c(-c5ccc(OC)cc5)c3c2N)C(=O)CC(C)(C)C4)cc1,5%,·,·,·,-1%,·
Cc1cc(C(=O)COc2cccnc2[N+](=O)[O-])c(C)n1Cc1cccs1,-38%,-11%,?,2%,24µM*,-2%
Cc1ccc2nc(NC(=S)NC(=O)c3cccs3)sc2c1,?,20%,?,1.1µM*,1.1µM*,3.5µM*
Cc1ccccc1CCNC(=O)c1ccc2c(c1)nc1n2CCC(C)C1 (centres undefined),·,·,·,·,8.5µM*,·
COc1ccccc1OCc1nc2ccccc2[nH]1,11µM*,?,?,2µM*,11µM*,2.5µM*
O=C(c1cc(C(F)(F)F)cc(C(F)(F)F)c1)N1CCC2(CC1)CCN(c1ccncc1)CC2,-23%,·,·,·,·,·
O=C(c1cc(C(F)(F)F)cc(C(F)(F)F)c1)N1CCC2(CC1)CN(Cc1ccccc1)C2,-21%,·,·,·,·,·
COc1cccc2c1CCC1CC(=O)CC[C@@]21C (some centres undefined),-8%,·,·,·,·,·
O=C(O)C1CCCCN1C(=O)c1cc2c(s1)CCCCC2 (centres undefined),·,-1%,2%,0%,·,-8%
Cc1cc(C)cc(NC(=O)c2ccc(CSc3nnnn3C)cc2)c1,-11%,-1%,0%,19%,13µM*,9%
C[C@@H]1CC2(OC3C[C@@]4(C)C5=CC[C@H]6C(C)(C)C(O[C@@H]7OC[C@@H](O)[C@H](O)[C@H]7O)CC[C@@]67C[C@@]57CC[C@]4(C)C31)OC(O)C1(C)OC21 (some centres undefined),2%,·,·,·,·,·
COc1ccc2cc(-c3nc4ccccc4n3C)c(=O)oc2c1,13µM*,?,?,1.3µM*,5.4µM*,2µM*
Cc1cc(C)c2c(CC(=O)Nc3nnc(C(C)C)s3)coc2c1,8%,·,·,·,0%,·
